Results: PubChem BioAssay
Inconclusive results are not listed. For some of these results: Potency and affinity values are given separately. Activity calls are given as the source filed them. Unless noted, how the calls were made is not given here.

Tests used:
[1] = blockers of polyQ-driven CASP3 activation – cell-based (AID 1583); settings: polyglutamine-induced caspase-3 activation, cell assay; stronger effect = higher value;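 tested at 10 µM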
[2] = yeast 75Q aggregation reduction – 75Q-TubU reporter (AID 1593); settings: Yeast 75Q polyglutamine aggregation reporter
[3] = restoration of touch response, mutant HTT neurons – whole organism, C. elegans mechanosensory neurons, N-terminal huntingtin (AID 1599); settings: C. elegans polyQ-huntingtin mechanosensory neurons, stronger effect = higher value
[4] = blockers of cytochrome c efflux from mitochondria – biochemical, purified mitochondria (AID 1603); settings: stronger effect = lower value;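 further: mouse liver mitochondria challenged with calcium chloride; signal normalized to the plate average as 100%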
[5] = polyglutamine aggregate formation blockers (AID 1604); settings: polyglutamine-induced protein aggregation inhibition assay; stronger effect = higher value; tested at 2.5 µM
[6] = glutamate transport activators, MN-1 cells, MN-1 cell line (AID 1612); settings: MN-1 motor neuron cells, stronger effect = higher value;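 further: tested at 1 µM final; 0% = mean of DMSO vehicle wells on each plate; positive means more glutamate uptake than control and negative means less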
[7] = GFP-Q80 aggregate reduction, neuronal-like cells, cell-based, NGF-treated PC12, GFPQ80 (AID 1614); settings: PC12 NGF-treated GFP-polyQ80 inclusion reduction;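 further: lower means fewer inclusions and 0 means no inclusions at all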
[8] = 75Q-TubH aggregate inhibition, S. cerevisiae, yeast (AID 1616); settings: S. cerevisiae 75Q-TubH polyglutamine aggregation suppression; stronger effect = higher value
[9] = glutamate excitotoxicity neuroprotectants – cell-based, TUNEL DNA degradation staining, MNGlu (AID 1594); settings: motor neurons, glutamate-induced death, at 1 µM, stronger effect = higher value
[10] = target: Huntingtin (Homo sapiens) (UniProt P42858); experiment: mutant huntingtin aggregation blockers – QA1, dose response (AID 1584); settings: in vitro mutant huntingtin aggregation assay; confirmation test; at 10 µM; stronger effect = lower value
Sequence of Huntingtin (Homo sapiens) (P42858 whole entry, looked up): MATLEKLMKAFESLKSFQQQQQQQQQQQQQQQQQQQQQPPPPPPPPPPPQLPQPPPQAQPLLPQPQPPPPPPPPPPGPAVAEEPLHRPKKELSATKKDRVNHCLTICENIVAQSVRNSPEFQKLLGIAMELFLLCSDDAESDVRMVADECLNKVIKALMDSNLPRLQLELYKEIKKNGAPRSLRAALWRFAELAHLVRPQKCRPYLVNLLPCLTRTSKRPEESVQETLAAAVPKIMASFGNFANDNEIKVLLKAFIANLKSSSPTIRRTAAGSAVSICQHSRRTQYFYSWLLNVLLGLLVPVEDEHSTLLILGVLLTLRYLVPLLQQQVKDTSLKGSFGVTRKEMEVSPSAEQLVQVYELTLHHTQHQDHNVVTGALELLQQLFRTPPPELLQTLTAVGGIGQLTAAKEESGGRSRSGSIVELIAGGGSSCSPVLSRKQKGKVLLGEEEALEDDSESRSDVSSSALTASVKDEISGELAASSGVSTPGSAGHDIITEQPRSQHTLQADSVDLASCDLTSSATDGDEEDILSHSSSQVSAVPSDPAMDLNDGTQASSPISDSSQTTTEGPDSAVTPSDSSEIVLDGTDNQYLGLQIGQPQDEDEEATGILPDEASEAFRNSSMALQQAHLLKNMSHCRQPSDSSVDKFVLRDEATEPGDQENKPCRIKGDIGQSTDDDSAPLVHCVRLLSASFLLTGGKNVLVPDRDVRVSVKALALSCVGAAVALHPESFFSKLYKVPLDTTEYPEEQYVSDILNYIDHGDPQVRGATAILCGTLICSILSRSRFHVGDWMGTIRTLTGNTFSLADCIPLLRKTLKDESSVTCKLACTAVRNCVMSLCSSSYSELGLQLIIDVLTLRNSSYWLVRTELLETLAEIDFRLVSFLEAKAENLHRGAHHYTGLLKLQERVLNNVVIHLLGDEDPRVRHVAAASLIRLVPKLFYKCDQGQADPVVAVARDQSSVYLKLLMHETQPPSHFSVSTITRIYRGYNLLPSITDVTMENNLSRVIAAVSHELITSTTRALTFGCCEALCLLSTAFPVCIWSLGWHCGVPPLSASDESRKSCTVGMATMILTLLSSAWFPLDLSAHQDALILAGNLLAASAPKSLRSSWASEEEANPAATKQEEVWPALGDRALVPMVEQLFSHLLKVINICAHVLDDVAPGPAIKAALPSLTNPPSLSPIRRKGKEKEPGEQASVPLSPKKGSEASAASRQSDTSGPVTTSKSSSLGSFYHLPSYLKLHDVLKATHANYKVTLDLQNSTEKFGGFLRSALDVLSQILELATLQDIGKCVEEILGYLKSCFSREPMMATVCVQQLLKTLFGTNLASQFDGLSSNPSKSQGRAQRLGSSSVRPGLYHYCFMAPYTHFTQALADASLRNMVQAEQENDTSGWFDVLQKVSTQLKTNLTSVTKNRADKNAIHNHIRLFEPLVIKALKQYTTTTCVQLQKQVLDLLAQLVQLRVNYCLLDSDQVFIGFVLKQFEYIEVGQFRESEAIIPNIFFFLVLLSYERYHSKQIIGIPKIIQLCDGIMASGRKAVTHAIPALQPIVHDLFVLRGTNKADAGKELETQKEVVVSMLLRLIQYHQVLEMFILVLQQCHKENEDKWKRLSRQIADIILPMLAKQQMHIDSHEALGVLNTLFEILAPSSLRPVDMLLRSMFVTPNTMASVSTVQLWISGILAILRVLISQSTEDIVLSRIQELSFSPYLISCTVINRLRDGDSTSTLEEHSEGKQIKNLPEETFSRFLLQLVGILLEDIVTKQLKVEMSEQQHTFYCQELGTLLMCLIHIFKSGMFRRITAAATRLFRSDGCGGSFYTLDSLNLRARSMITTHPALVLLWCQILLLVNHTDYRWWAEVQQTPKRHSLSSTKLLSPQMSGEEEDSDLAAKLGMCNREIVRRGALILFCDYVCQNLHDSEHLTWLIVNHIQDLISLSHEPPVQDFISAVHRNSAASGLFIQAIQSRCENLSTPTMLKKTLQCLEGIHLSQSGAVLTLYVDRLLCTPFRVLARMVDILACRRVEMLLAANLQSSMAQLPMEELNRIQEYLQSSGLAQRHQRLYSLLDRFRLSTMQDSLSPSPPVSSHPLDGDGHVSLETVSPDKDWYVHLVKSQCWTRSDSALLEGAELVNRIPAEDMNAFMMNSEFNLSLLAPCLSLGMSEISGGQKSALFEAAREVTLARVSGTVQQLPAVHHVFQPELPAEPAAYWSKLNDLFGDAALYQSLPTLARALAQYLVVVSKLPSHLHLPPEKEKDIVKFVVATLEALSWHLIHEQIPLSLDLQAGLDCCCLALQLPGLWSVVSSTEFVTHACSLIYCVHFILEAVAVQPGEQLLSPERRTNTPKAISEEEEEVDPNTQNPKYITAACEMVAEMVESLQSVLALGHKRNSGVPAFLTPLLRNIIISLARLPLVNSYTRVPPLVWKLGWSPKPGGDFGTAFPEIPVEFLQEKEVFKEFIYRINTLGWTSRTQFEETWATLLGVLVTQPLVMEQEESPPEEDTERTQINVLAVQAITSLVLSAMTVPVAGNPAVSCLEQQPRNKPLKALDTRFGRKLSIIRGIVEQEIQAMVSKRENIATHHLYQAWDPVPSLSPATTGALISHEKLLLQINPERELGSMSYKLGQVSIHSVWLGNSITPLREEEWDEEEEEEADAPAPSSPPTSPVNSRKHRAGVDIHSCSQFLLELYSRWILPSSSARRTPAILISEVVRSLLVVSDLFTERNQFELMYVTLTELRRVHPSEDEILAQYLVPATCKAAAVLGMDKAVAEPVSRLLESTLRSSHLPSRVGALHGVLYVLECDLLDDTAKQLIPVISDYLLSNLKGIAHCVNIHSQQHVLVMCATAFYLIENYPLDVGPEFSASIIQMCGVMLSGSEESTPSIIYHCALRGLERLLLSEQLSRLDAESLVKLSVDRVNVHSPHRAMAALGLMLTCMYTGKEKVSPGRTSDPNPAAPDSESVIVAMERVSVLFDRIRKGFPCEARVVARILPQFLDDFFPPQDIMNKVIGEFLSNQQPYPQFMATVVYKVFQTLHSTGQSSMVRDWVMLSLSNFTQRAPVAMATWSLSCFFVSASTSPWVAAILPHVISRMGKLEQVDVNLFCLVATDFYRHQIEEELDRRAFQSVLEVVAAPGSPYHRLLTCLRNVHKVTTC

[11] = rescue of PC12 cells from polyQ htt toxicity – LDH release (AID 1610); settings: PC12 mutant huntingtin toxicity, final LDH at 4 uM, stronger effect = lower value
[12] = galactose survival enhancers in mitochondrial complex I cybrids – cell-based, galactose medium, ATP luminescence, primary screen (AID 1645843;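 active means z-score of at least 1.8 in each of two replicates, scored against plate mean and spread of sample wells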;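 further: positive z means more ATP and so rescue of galactose-driven cybrid death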); settings: complex I mutant cybrid cells, 72 h, stronger effect = higher value
[13] = compounds altering circadian rhythm period length – cell-based, LOPAC library, luminescence reporter (AID 2774); settings: circadian reporter cells, at 7 µM, actives lie on both sides;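 further: values are relative to mean of DMSO wells on each plate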

SMILES: CCC1(CCC(C)C)C(=O)NC(=O)NC1=O
- inhibition [1]: 6.77%
- score [2]: 1.7
- rescue above control [3]: 0.92
- cytochrome c release ratio [4]: 0.96
- inhibition of aggregation [5]: 40.1%
- glutamate uptake change [6]: -7.2%
- inclusion score [7]: 2
- aggregation suppression score [8]: 1.35

SMILES: O=C1CN=C(c2ccccc2)c2cc(Cl)ccc2N1
- inhibition [1]: 6.42%
- score [2]: 1.16
- protection [9]: 38% (active)
- rescue above control [3]: 2.8
- cytochrome c release ratio [4]: 0.98
- inhibition of aggregation [5]: 2.04%
- glutamate uptake change [6]: -20.9%
- inclusion score [7]: 2
- aggregation suppression score [8]: 1.12

SMILES: COc1ccc2c3c1O[C@H]1[C@@H](O)C=CC4[C@@H](C2)N(C)CC[C@@]341 (stereo partly drawn)
- inhibition [1]: -19%
- score [2]: 1.17
- rescue above control [3]: 2.82
- cytochrome c release ratio [4]: 0.92
- inhibition of aggregation [5]: 61.9%
- glutamate uptake change [6]: -22%
- inclusion score [7]: 2
- aggregation suppression score [8]: 1.22

SMILES: NCCC(O)C(=O)N[C@@H]1C[C@H](N)[C@@H](O[C@H]2O[C@H](CN)[C@@H](O)[C@H](O)[C@H]2N)[C@H](OC2O[C@H](CO)[C@H](O)[C@H]2O)[C@H]1O (stereo partly drawn)
- inhibition [1]: 5.62%
- score [2]: 1.4
- rescue above control [3]: 9.62
- cytochrome c release ratio [4]: 1.37
- inhibition of aggregation [5]: 83.3%
- glutamate uptake change [6]: 13.4%
- inclusion score [7]: 2
- aggregation suppression score [8]: 1.55

SMILES: CC[C@H]1C(=O)OC[C@@H]1Cc1cccn1C
- inhibition [1]: -1.44%
- score [2]: 1.44
- rescue above control [3]: 2.37
- cytochrome c release ratio [4]: 0.94
- inhibition of aggregation [5]: 42.5%
- glutamate uptake change [6]: 10.3%
- inclusion score [7]: 2
- aggregation suppression score [8]: 1.24

SMILES: C[C@@]1(C(=O)O)CC[C@]2(C)CC[C@]3(C)C4=CC=C5C=C(O)C(=O)C=C5[C@]4(C)CC[C@@]3(C)[C@@H]2C1
- aggregation ratio [10]: 0.487
- score [2]: 1.77
- cytochrome c release ratio [4]: 3.7
- inhibition of aggregation [5]: 11.8%
- normalised LDH release [11]: 0.996
- glutamate uptake change [6]: -13.4%
- aggregation suppression score [8]: 1.23

SMILES: CCOC(=O)C1(c2ccccc2)CCN(C)CC1
- inhibition [1]: 15%
- score [2]: 1.03
- rescue above control [3]: 5.54
- cytochrome c release ratio [4]: 0.93
- inhibition of aggregation [5]: 7.48%
- glutamate uptake change [6]: 5.98%
- inclusion score [7]: 2
- aggregation suppression score [8]: 1.14

SMILES: CC(CCCC(C)(C)O)CCNC(C)Cc1ccsc1 (stereo not drawn)
- z-score [12]: -0.475 (inactive)

SMILES: CC(O)C(C)OC(=O)[C@@H]1C[C@@H]2c3cccc4c3c(cn4C(C)C)C[C@H]2N(C)C1 (stereo partly drawn)
- period change [13]: 0.035 h (inactive)
